From PubChem BioAssay (EPA / NIEHS)
Where “and” joins values, the source holds several entries; their conditions need not be identical. Equal values may be shown once. Records with an inconclusive call do not appear. Some compounds were tested as several samples or in several runs, with calls that do not always agree. Calls of active or inactive are those of the source. Rule for the calls, unless noted: active = hit-call score of the fitted dose curve at least 0.9, where 1 is the maximum; inactive = score below 0.9.

How the values were obtained:
[1] = target: Cellular tumor antigen p53 (Homo sapiens) (UniProt P04637); assay: TOX21_p53_BLA_p2_ratio: Tox21 HCT-116 p53 Agonism Beta-lactamase Assay, Ratio, Phase 2 (AID 2283592; active = hit-call score of the fitted dose curve at least 0.9, where 1 is the maximum)
Summary of the method: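 An inducible beta-lactamase reporter in HCT116 cells signals p53 pathway activation. After 16 h chemical exposure at 37C, cells load CCF4-AM substrate for 2 h at room temperature; activity is the cleaved/uncleaved emission ratio relative to DMSO.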

[2] = TOX21_p53_BLA_p3_viability: Viability Assessment in the Tox21 HCT-116 p53 Agonism Beta-lactamase Assay, Phase 3 (AID 2283593; active = hit-call score of the fitted dose curve at least 0.9, where 1 is the maximum;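 note: cells exposed to compound for 16 h before reading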)
Summary of the method: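 Cellular ATP was quantified by CellTiter-Glo luminescence, read after 30 min at room temperature. Beforehand, HCT116 cells (4000/well) received compound 5 h post-seeding, 217-fold diluted from DMSO, then incubated 16 h at 37C.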

[3] = target: Cellular tumor antigen p53 (Homo sapiens) (UniProt P04637); assay: TOX21_p53_BLA_p3_ratio: Tox21 HCT-116 p53 Agonism Beta-lactamase Assay, Ratio, Phase 3 (AID 2283596; active = hit-call score of the fitted dose curve at least 0.9, where 1 is the maximum)
Summary of the method: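 HCT116 p53-bla cells (4000/well) given compound in DMSO (217-fold dilution) after 5 h, incubated 16 h at 37C. CCF4-AM substrate 2 h at room temperature; 460/530 nm emission ratio, gain fitted against DMSO.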

[4] = target: Cellular tumor antigen p53 (Homo sapiens) (UniProt P04637); assay: TOX21_p53_BLA_p5_ratio: Tox21 HCT-116 p53 Agonism Beta-lactamase Assay, Ratio, Phase 5 (AID 2283599; active = hit-call score of the fitted dose curve at least 0.9, where 1 is the maximum)
Summary of the method: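 Beta-lactamase reporter ratio (blue 460 nm over green 530 nm, 405 nm excitation) after 2 h CCF4-AM loading, in HCT-116 cells exposed 16 h at 37 C to compounds pinned at 217-fold dilution. Increases relative to DMSO baseline scored.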

[5] = target: Cellular tumor antigen p53 (Homo sapiens) (UniProt P04637); assay: TOX21_p53_BLA_p4_ratio: Tox21 HCT-116 p53 Agonism Beta-lactamase Assay, Ratio, Phase 4 (AID 2283601; active = hit-call score of the fitted dose curve at least 0.9, where 1 is the maximum)
Summary of the method: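 Signal is the blue/green (460nm/530nm) ratio of cleaved versus uncleaved CCF4-AM substrate, read after 2 h substrate loading. Cells were HCT116 carrying the p53-responsive beta-lactamase reporter, dosed 16 h at 37C, 5% CO2; CellTiter-Glo measured in parallel.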

[6] = tested on: Thyroperoxidase (TPO), gene 54314; assay: CCTE_Simmons_AUR_rTPO: CCTE's Amplex UltraRed Assay for Thyroperoxidase (TPO) Inhibition, Simmons Lab (AID 2283662; active = hit-call score of the fitted dose curve at least 0.9, where 1 is the maximum)
Summary of the method: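 Rat thyroid microsomes (5 ug protein) with 25 uM Amplex UltraRed and 300 uM H2O2 in 200 mM phosphate buffer, 30 min at 37C in dark; fluorescence 544/590 nm. Eight concentrations, 5 nM–87.5 uM final, 0.5% DMSO, triplicate biological replicates.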

[7] = CCTE_Simmons_CellTiterGLO_HEK293T: Viability Assessment in CCTE's Assays for Thyroperoxidase (TPO) Inhibition, Simmons Lab (AID 2283665; active = hit-call score of the fitted dose curve at least 0.9, where 1 is the maximum;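 note: cells exposed to compound for 24 h before readout; actives reduce ATP signal below DMSO vehicle meaning cytotoxicity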)
Summary of the method: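 HEK293T cells in DMEM with 1% FBS, dosed 24 h at 37C with 8 concentrations, 5 nM–87.5 uM final, 0.5% DMSO. ATP measured by CellTiter Glo luminescence; loss of signal vs DMSO, three biological replicates.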

[8] = target: Luciferin 4-monooxygenase (Photinus pyralis) (UniProt P08659); assay: CCTE_Simmons_QuantiLum_inhib_2: CCTE's Firefly Luciferase Inhibition Assay, Simmons Lab (AID 2283767; active = hit-call score of the fitted dose curve at least 0.9, where 1 is the maximum;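 note: potency for inhibitors that lower luciferase luminescence relative to DMSO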)
Summary of the method: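 Cell-free recombinant firefly luciferase (5 ng/well) in 200mM potassium phosphate with 1 mg/ml BSA, 30 min at 37C with 8 concentrations from 5 nM to 87.5 uM [final], 0.5% DMSO. Luminescence read after D-luciferin (150uM)/dATP (147uM) reagent injection, pH 7.8; triplicates.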

[9] = CCTE_Shafer_MEA_dev_firing_rate_mean: CCTE's Neural Network Formation Assay for Mean Firing Rate, Shafer Lab (AID 2284031);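 note: curve fitted for loss of firing so AC50 reflects decreased mean firing rate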
Summary of the method: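 Primary rat cortical neurons on 48-well MEA plates, exposed from plating day 0 with dosing renewed on DIV 5 and 9. Mean well firing rate over active electrodes, recorded days 5, 7, 9, 12, summarised as trapezoidal AUC.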

[10] = CCTE_Shafer_MEA_dev_active_electrodes_number: CCTE's Neural Network Formation Assay for Number of Active Electrodes, Shafer Lab (AID 2284040; active = hit-call score of the fitted dose curve at least 0.9, where 1 is the maximum;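 note: potency for loss of active electrodes versus DMSO so lower counts are hits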)
Summary of the method: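 Primary rat cortical neurons on 16-electrode MEA wells, exposed from day 0 through day 12 with compound renewed at DIV 5 and 9 feeds. Active electrodes (mean firing ≥5 spikes/min) counted at DIV 5, 7, 9, 12; trapezoidal AUC across days, loss-of-signal versus DMSO.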

[11] = CCTE_Shafer_MEA_dev_burst_rate: CCTE's Neural Network Formation Assay for Burst Rate, Shafer Lab (AID 2284042);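 note: potency for loss of burst rate below DMSO control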
Summary of the method: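 Primary rat cortical neurons on PEI-coated 48-well MEA plates (laminin added with cells at plating) (16 electrodes/well), exposed from plating to day 12, dosing renewed at DIV 5 and 9. Burst rate averaged over active electrodes, recorded DIV 5, 7, 9, 12, summarized as AUC; loss versus DMSO.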

[12] = CCTE_Shafer_MEA_dev_bursting_electrodes_number: CCTE's Neural Network Formation Assay for Number of Bursting Electrodes, Shafer Lab (AID 2284043; active = hit-call score of the fitted dose curve at least 0.9, where 1 is the maximum;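 note: potency is for loss of bursting electrodes relative to DMSO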)
Summary of the method: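 Read-out is the per-well number of electrodes bursting at least once every 2 minutes, recorded on days 5, 7, 9 and 12 and collapsed by trapezoidal area under the curve. Cultures were primary rat cortical neurons on MEA plates, treated continuously from plating.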

[13] = CCTE_Shafer_MEA_dev_burst_duration_mean: CCTE's Neural Network Formation Assay for Mean Burst Duration, Shafer Lab (AID 2284045);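 note: curve fitted for loss meaning shorter burst duration than DMSO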
Summary of the method: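 Read-out: average first-to-last-spike interval within single-electrode bursts, averaged over bursting electrodes per well, then summarised as area under the curve across days 5, 7, 9 and 12. Developing rat cortical networks were exposed from day 0.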

[14] = CCTE_Shafer_MEA_dev_inter_network_spike_interval_mean: CCTE's Neural Network Formation Assay for Mean Inter-network Spike Interval, Shafer Lab (AID 2284047);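 note: potency for a decrease in mean inter-network spike interval below DMSO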
Summary of the method: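 Primary rat cortical neurons on 16-electrode MEA wells, exposed from plating day 0 through DIV 12, compound renewed at DIV 5 and 9 media changes. Mean interval between network-spike peaks recorded DIV 5, 7, 9, 12; collapsed as trapezoidal AUC, fitted downward versus DMSO.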

[15] = CCTE_Shafer_MEA_dev_network_spike_number: CCTE's Neural Network Formation Assay for Number of Network Spikes, Shafer Lab (AID 2284048);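 note: synchronized bursts across electrodes counted on days 5 7 9 12 and integrated as AUC; fit as a loss of signal meaning fewer network spikes than DMSO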
Summary of the method: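 Developing networks of primary rat cortical neurons are treated over 12 days starting at plating, with media and compound fully replaced on DIV 5 and 9. Network spike counts from four recording days are integrated as trapezoidal AUC.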

[16] = CCTE_Shafer_MEA_dev_network_spike_peak: CCTE's Neural Network Formation Assay for Mean Number of Electrodes in Network Spike, Shafer Lab (AID 2284049);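 note: fitted for loss of signal meaning fewer electrodes in network spikes than DMSO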
Summary of the method: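 Rat cortical primary culture, 1.5 x 10^5 cells/well, 48-well MEA (16 electrodes/well). Dosing day 0 through DIV 12, full media/compound exchange DIV 5, 9. AxIS adaptive spike detection; AUC over days 5/7/9/12; loss-of-signal vs DMSO.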

[17] = CCTE_Shafer_MEA_dev_spike_duration_mean: CCTE's Neural Network Formation Assay for Mean Spike Duration, Shafer Lab (AID 2284051);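 note: mean network spike duration pooled as area under curve over DIV 5 to 12 recordings; potency for a decrease in mean network spike duration versus DMSO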
Summary of the method: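 Primary rat cortical neurons on 16-electrode MEA wells (PEI-coated, laminin in plating drop), exposed from plating through DIV 12 with compound renewed at DIV 5 and 9. Mean network-spike duration recorded DIV 5, 7, 9, 12; trapezoidal AUC across days, DMSO baseline.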

[18] = CCTE_Shafer_MEA_dev_network_spike_duration_std: CCTE's Neural Network Formation Assay for Standard Deviation of Network Spike Duration, Shafer Lab (AID 2284052);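 note: area under curve of spike duration SD across recording days 5 to 12; hits are decreases in network spike duration SD versus DMSO vehicle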
Summary of the method: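 Primary rat cortical neurons on PEI-coated 16-electrode MEA wells, exposed from plating day 0 through day 12 with compound renewed at DIV 5 and 9. Network spike duration SD recorded on days 5, 7, 9, 12, collapsed as trapezoidal AUC; loss-of-signal fit versus DMSO.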

[19] = CCTE_Shafer_MEA_dev_per_network_spike_spike_number_mean: CCTE's Neural Network Formation Assay for Mean Number of Spikes in a Network Spike, Shafer Lab (AID 2284053);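 note: fitted as decrease in spikes per network spike relative to DMSO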
Summary of the method: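 Primary rat cortical neurons on 48-well, 16-electrode MEA plates were exposed from plating to DIV 12, with dosing renewed on DIV 5 and 9. Spikes per network spike (0.05 s peak window) were recorded on DIV 5, 7, 9 and 12 and collapsed as trapezoidal AUC versus DMSO.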

[20] = CCTE_Shafer_MEA_dev_per_network_spike_spike_percent: CCTE's Neural Network Formation Assay for Percent of Spikes in a Network Spike, Shafer Lab (AID 2284054)
Summary of the method: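 Rat primary cortical cultures, 1.5 x 10^5 cells/well on MEA. Continuous compound exposure d0–12, medium/compound renewed DIV 5, 9. Network-spike spike % (0.05 s peak window), AUC over 4 recordings, DMSO baseline.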

[21] = UKN5_HCS_SBAD2_cell_viability: Viability Assessment in the University of Konstanz (UKN) Leist Lab Neurite Outgrowth Assay in human iPSC-derived immature Dorsal Root Ganglia Neurons (UKN5) (AID 2284056)
Summary of the method: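 iPSC-derived immature peripheral neurons (SBAD2) seeded on Matrigel with CHIR99021, SU5402 and DAPT, dosed 1 h later for 24 h. Viability from Hoechst H-33342 and calcein-AM live staining, high-content imaging; bidirectional fit versus DMSO.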

[22] = CCTE_Shafer_MEA_dev_LDH: CCTE's Lactate Dehydrogenase Assay for Cytotoxicity in the Neural Network Formation Assay, Shafer Lab (AID 2284068; active = hit-call score of the fitted dose curve at least 0.9, where 1 is the maximum;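 note: exposure for twelve days from plating with re-dosing on DIV 5 and 9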)
Summary of the method: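 Primary rat cortical neurons were plated on PEI/laminin MEA plates and exposed from day 0 for twelve days, with compound renewed at DIV 5 and 9. Cytotoxicity was determined by spectrophotometric LDH assay relative to DMSO.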

[23] = UKN5_HCS_SBAD2_neurite_outgrowth: University of Konstanz (UKN) Leist Lab Neurite Outgrowth Assay in human iPSC-derived immature Dorsal Root Ganglia Neurons (UKN5) (AID 2284070); settings: actives raise or lower the signal
Summary of the method: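 SBAD2 iPSC-derived immature peripheral neurons on Matrigel, 100.000 cells/cm2, medium with CHIR99021 (1.5 uM), SU5402 (5 uM), DAPT (5 uM); compound added 1 h post-seeding for 24 h. Calcein-AM neurite area by high-content imaging; Hoechst H-33342 viability; bidirectional fit vs DMSO.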

[24] = CCTE_Shafer_MEA_dev_AB: CCTE's Alamar Blue Assay for Cytotoxicity in the Neural Network Formation Assay, Shafer Lab (AID 2284083; active = hit-call score of the fitted dose curve at least 0.9, where 1 is the maximum;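 note: twelve days of exposure from plating with re-dosing on DIV 5 and 9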)
Summary of the method: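 Primary rat cortical neurons on PEI-coated 48-well MEA plates, 1.5 x 10^5 cells/well in laminin drop; compound exposure from day 0 of plating for twelve days, renewed at medium changes on DIV 5 and 9. Viability read as resazurin reduction by fluorescence, relative to DMSO.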

[25] = CCTE_Shafer_MEA_dev_mutual_information_norm: CCTE's Neural Network Formation Assay for Mutual Information Normalization, Shafer Lab (AID 2284091);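 note: mutual information between electrodes summarised as area under curve across four recording days; potency is for a decrease in mutual information relative to DMSO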
Summary of the method: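 Developing rat cortical networks on 16-electrode MEA wells are treated throughout formation (DIV 0–12). Shared electrode information is recorded four times, converted to area-under-curve, and fitted for decreases against DMSO vehicle.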

[26] = CCTE_Shafer_MEA_dev_correlation_coefficient_mean: CCTE's Neural Network Formation Assay for Mean Correlation Coefficient, Shafer Lab (AID 2284093);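 note: well mean pairwise spike train correlation integrated as AUC over recording days 5 to 12; potency fitted for loss of correlation relative to DMSO vehicle wells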
Summary of the method: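 Spontaneous activity recorded on days 5, 7, 9 and 12 post-plating; pairwise spike correlations are averaged across active electrodes and collapsed to an area-under-curve. Rat cortical cultures are dosed from plating through 12 days, with compound renewed at media changes.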

[27] = UKN2_HCS_IMR90_neural_migration: University of Konstanz (UKN) Leist Lab Neural Crest Cell Migration Assay in human induced IMR90 Pluripotent Stem Cells (UKN2) (AID 2284204); settings: actives raise or lower the signal
Summary of the method: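 Migration of human IMR90-derived neural crest cells into a stopper-defined gap is imaged after 24 h chemical treatment. Activity is fitted bidirectionally relative to DMSO.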

[28] = UKN4_HCS_LUHMES_neurite_outgrowth: University of Konstanz (UKN) Leist Lab Neurite Outgrowth Assay in human LUHMES cells (UKN4) (AID 2284206); settings: actives raise or lower the signal
Summary of the method: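 Human LUHMES neuronal precursors, differentiated 2 days then replated without cAMP and GDNF, exposed to compounds for 24 h. Neurite area imaged by high-content microscopy after calcein-AM live staining; Hoechst H-33342 for viability; bidirectional fit versus DMSO.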

[29] = IUF_NPC1b_proliferation_BrdU_72hr: Leibniz Research Institute for Environmental Medicine (IUF) 72-hour Neural Progenitor Cell Bromodeoxyuridine (BrdU) Proliferation Assay (NPC1b) (AID 2284207)
Summary of the method: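 Proliferation of primary human neural progenitor cells: 72 h compound treatment at 37C, 5% CO2, pH 7.2-7.6, in EGF/FGF-containing medium. Readout is BrdU uptake (last 16 h) by chemiluminescent ELISA, normalised to DMSO.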

[30] = IUF_NPC1a_proliferation_area_72hr: Leibniz Research Institute for Environmental Medicine (IUF) 72-hour Neural Progenitor Cell Proliferation Area Assay (NPC1a) (AID 2284208)
Summary of the method: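 Proliferation is scored as sphere area gain in primary human fetal neural progenitors treated for 72 h in EGF/FGF-containing medium. Viability, LDH and BrdU readouts come from the same wells.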

[31] = IUF_NPC1_viability_72hr: Viability Assessment at 72 hours in the Leibniz Research Institute for Environmental Medicine (IUF) Neural Progenitor Cell Proliferation Assay (NPC1) (AID 2284209)
Summary of the method: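 Single spheres (0.25-0.35 mm) of human fetal cortex-derived neural progenitor cells were grown in proliferation medium with EGF and FGF at 37C and 5% CO2. They were exposed for 72 h without renewal, and viability was read by alamar blue resorufin fluorescence.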

Measured: AC50

Cellular tumor antigen p53 (Homo sapiens), sequence (P04637 whole entry, looked up): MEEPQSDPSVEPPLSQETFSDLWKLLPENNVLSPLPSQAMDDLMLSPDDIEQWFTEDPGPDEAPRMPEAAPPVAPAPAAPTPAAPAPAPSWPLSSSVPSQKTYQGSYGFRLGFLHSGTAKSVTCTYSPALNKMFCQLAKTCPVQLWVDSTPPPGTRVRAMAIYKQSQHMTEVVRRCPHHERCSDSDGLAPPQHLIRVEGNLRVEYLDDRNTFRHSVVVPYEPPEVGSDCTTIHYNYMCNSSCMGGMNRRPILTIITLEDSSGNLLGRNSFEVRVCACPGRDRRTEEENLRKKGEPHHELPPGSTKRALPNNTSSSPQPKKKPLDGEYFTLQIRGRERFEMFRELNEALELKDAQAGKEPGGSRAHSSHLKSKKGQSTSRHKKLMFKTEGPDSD
Luciferin 4-monooxygenase (Photinus pyralis), sequence (P08659 whole entry, looked up): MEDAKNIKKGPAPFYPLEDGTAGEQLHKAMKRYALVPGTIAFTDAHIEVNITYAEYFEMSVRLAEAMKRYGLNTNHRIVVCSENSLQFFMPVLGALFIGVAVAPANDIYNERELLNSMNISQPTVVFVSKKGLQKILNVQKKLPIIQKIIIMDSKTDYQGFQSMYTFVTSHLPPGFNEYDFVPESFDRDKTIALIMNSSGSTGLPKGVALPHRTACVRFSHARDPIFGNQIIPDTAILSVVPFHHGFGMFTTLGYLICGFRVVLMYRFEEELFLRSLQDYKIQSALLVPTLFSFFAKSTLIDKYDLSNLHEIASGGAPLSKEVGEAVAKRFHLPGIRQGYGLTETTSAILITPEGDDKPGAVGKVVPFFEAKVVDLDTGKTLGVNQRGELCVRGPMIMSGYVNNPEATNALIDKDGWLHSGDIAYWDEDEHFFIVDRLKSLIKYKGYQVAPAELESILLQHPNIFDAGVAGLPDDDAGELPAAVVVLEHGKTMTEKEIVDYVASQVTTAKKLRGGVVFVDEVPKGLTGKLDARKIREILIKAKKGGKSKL

[CH3][Hg][Cl]
active: [1] 44800 nM | [2] 79600 nM | [3] 1770 nM | [4] 2250 nM | [7] 4180 nM | [8] 4220 nM | [9] 177 nM | [10] 360 nM | [11] 207 nM | [12] 370 nM | [13] 260 nM | [14] 5.7 nM | [15] 86.7 nM | [16] 356 nM | [17] 275 nM | [18] 164 nM | [19] 536 nM | [20] 309 nM | [21] 3170 nM | [22] 182 nM | [23] 636 nM | [24] 283 nM | [25] 134 nM | [26] 306 nM | [27] 5000 nM | [28] 164 nM | [29] 906 nM and 968 nM | [30] 370 nM | [31] 820 nM
inactive: [5] | [6] | [31]
